An excerpt weighted towards active compounds, which were near 19% of everything screened.
IL1B secr inh = inhibitors of inflammasome signaling (IL-1 beta secretion) | THP-1 LPS/ATP IL-1B secretion, AlphaLISA, 16 h; stronger effect = lower value | activity change, % at 57.5 µM | hit rate 4.7% among 360,000; in the data active means activity change below about -50%; inconclusive means mostly about -30% to -49%
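Secreted IL-1B measured by AlphaLISA bead assay after 16 h compound exposure of THP-1 cells; compounds (final up to 57.5 uM) added 1 h before LPS (250 ng/mL) and ATP (1.25 mM) stimulation; lower signal means less secretion.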
TDP1 cell noCPT = qHTS for Inhibitors of human tyrosyl-DNA phosphodiesterase 1 (TDP1): qHTS in cells in absence of CPT; DT40 Tdp1-/- hTDP1 cells, no CPT, ATP luminescence, 48 h; Potency, µM (series often up to 46.2 µM), without a hit: at the top dose activity change, negative = growth inhibition, hits mostly inhibitors; hit rate 15% among 420,000; further: potency means the concentration at half of the fitted maximal effect; nearly all actives have a fitted effect of over 55% in size
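Readout: luminescence from CellTiter-Glo after 30 min in the dark at RT. Cells: DT40 Tdp1-/- with stable hTDP1, 400/well. Exposure: compounds alone, ≥48 hr, 37 °C.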
HT1080 IDH1KD tx = kills HT-1080 cells with IDH1 knockdown; hit rate 2% among 360,000; AID 686971; HT-1080 IDH1 knockdown viability, ATP luminescence, 48 h; Potency, µM (titrated, usually from 46.1 µM), for the others: top-dose activity, negative = toxicity, actives largely listed as cytotoxic;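 further: potency means the concentration at half of the fitted maximal effect; 0% = DMSO wells and -100% = cell-free medium wells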
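Using the IDH1-knockdown HT-1080 line run in the same batch and compound series as the NT line, viability after 48 h at 37 °C was determined by CellTiter-Glo luminescence and expressed as % activity.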
ELG1 repair inh = ELG1-dependent DNA repair inhibition | HEK293T ELG1-luciferase reporter, luminescence, 16 h; DNA damage induced by 5-fluorouridine | hit rate 2.3% among 330,000 | AID 504467 | Potency, µM (titrated, usually from 46.1 µM), inactives show top-dose activity change, negative = inhibition, most hits filed as inhibitors; further: potency means the concentration at half of the fitted maximal effect; nearly all actives have a fitted effect of over 55% in size
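Reporter activity after DNA damage by 5-fluorouridine is monitored. Compound-treated cells incubate 16 hr at 37 °C, then ONE-Glo is added for 30 min before luminescence reading.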
HT1080NT lethal = kills 2HG-producing HT-1080-NT fibrosarcoma cells; HT-1080-NT fibrosarcoma viability, CellTiter-Glo ATP luminescence, 48 h; Potency, µM (highest dose often 46.1 µM), without a hit: at the highest dose activity, negative = less viability, usual class: cytotoxic; hit rate 1.6% among 360,000;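 further: NT is the 2HG producing partner of a matched IDH1 knockdown line; potency means the concentration at half of the fitted maximal effect; 0% = DMSO-treated cells and -100% = media-only wells without cells; nearly all actives have a fitted effect of over 55% in size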
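750 cells/well, RPMI + 5% FBS; 2 h settle, compound pin-transfer, 48 h at 37 degrees C. CellTiter-Glo 10 min RT, luminescence. Normalized to DMSO and media-only wells.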
DT40 TDP1 CPT = DT40-hTDP1 cell growth loss with CPT; hit rate 12% among 420,000; chicken DT40 Tdp1-/-;hTDP1 cells + 20 nM CPT, ATP luminescence, 48 h; Potency, µM (top dose mostly 46.2 µM), without a hit: at the highest dose activity change, negative = growth inhibition, usual class: inhibitors; further: potency means the concentration at half of the fitted maximal effect; nearly all actives have a fitted effect of over 55% in size
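Chicken DT40 Tdp1-/- cells stably complemented with human TDP1 were seeded at 400 cells/well in medium containing 20 nM camptothecin, exposed to pin-transferred compounds, and grown at 37 °C for at least 48 hr. Viability was read as ATP luminescence.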
The depositor's hits bear a star. Unless noted, the call rests on the fitted dose curve; in most records, active means well fitted curve in the direction sought with a large enough effect; inconclusive means small, poorly fitted or top-dose-only effect, or another doubt; inactive means no such curve, though single readings can be large; an effect the other way counts as inactive or inconclusive. Unless noted, on the % scale 0 is the no-effect control and ±100 the full control effect.

What do the screens show for `O=C1C(Nc2ccccc2)=C(N2CCCCC2)C(=O)c2ccccc21`?
IL1B secr inh: -3; TDP1 cell noCPT: 9.2µM*; HT1080 IDH1KD tx: inconclusive; ELG1 repair inh: inconclusive; HT1080NT lethal: inconclusive; DT40 TDP1 CPT: 18µM*

What do the screens show for `COc1ccc(NC(=O)OCCn2c([N+](=O)[O-])cnc2C)cc1`?
IL1B secr inh: 0; TDP1 cell noCPT: 5%; HT1080 IDH1KD tx: 24%; ELG1 repair inh: 15%; HT1080NT lethal: inconclusive; DT40 TDP1 CPT: 2%

Results for CCNc1c([N+](=O)[O-])c(=O)oc2ccccc12 ?
IL1B secr inh: 4; TDP1 cell noCPT: 12%; HT1080 IDH1KD tx: 13%; ELG1 repair inh: 2%; HT1080NT lethal: 10%; DT40 TDP1 CPT: 17%

Results for COc1ccc(OC)c(S(=O)(=O)N(C(C)=O)c2ccc3oc(=O)sc3c2)c1 ?
IL1B secr inh: 24; TDP1 cell noCPT: -8%; HT1080 IDH1KD tx: 5%; ELG1 repair inh: inconclusive; HT1080NT lethal: 4%; DT40 TDP1 CPT: 4%

Results for O=C(CSc1cn(CCNC(=O)c2ccccc2F)c2ccccc12)Nc1ccc2c(c1)OCCO2 ?
TDP1 cell noCPT: 16µM*; DT40 TDP1 CPT: 23µM*

How did COc1cccc(N2CC(O)=C(c3nc4ccccc4s3)C2=N)c1 do in these assays?
IL1B secr inh: 61; TDP1 cell noCPT: 1.5µM*; HT1080 IDH1KD tx: inconclusive; ELG1 repair inh: inconclusive; HT1080NT lethal: inconclusive; DT40 TDP1 CPT: 1.6µM*

Results for Cc1cc(CCNC=O)c(C)c2c1oc1ccccc12 ?
IL1B secr inh: -24; TDP1 cell noCPT: -2%; HT1080 IDH1KD tx: 5%; HT1080NT lethal: -1%; DT40 TDP1 CPT: 0%

Results for CCOC(=O)[C@H]1[C@H]2COc3ccc(Br)cc3[C@@H]2N2C(=O)CN(Cc3ccc(F)cc3)C(=O)[C@@]12C ?
IL1B secr inh: -13; TDP1 cell noCPT: 21µM*; HT1080 IDH1KD tx: 1%; ELG1 repair inh: inconclusive; HT1080NT lethal: 5%; DT40 TDP1 CPT: inconclusive

How did COc1ccc(C(=O)NC2CCCN(Cc3ccccc3F)C2)c(OC)c1OC (centres undefined) do in these assays?
IL1B secr inh: 11; TDP1 cell noCPT: 5.2µM*; HT1080 IDH1KD tx: -6%; ELG1 repair inh: inconclusive; HT1080NT lethal: -5%; DT40 TDP1 CPT: inconclusive

Results for COC(=O)c1c(C)sc(-c2c(-c3ccc4c(c3)OCCO4)[nH]c3c2c(=O)[nH]c(=O)n3C)c1O ?
TDP1 cell noCPT: 21µM*; DT40 TDP1 CPT: inconclusive

Results for Cc1cc(C(=O)CN2C(=O)C(=O)N(C3CCCC3)C2=O)c(C)n1CCc1ccc(F)cc1 ?
IL1B secr inh: 33; TDP1 cell noCPT: inconclusive; HT1080 IDH1KD tx: -2%; ELG1 repair inh: 0%; HT1080NT lethal: -13%; DT40 TDP1 CPT: 18µM*

Results for CN1CCN(C(=O)C2CCC(=O)N(Cc3cccc(C(F)(F)F)c3)C2)CC1 (centres undefined) ?
IL1B secr inh: -2; TDP1 cell noCPT: inconclusive; HT1080 IDH1KD tx: -9%; ELG1 repair inh: inconclusive; HT1080NT lethal: -2%; DT40 TDP1 CPT: -25%

How did CCOc1ccccc1N(C)C(=O)c1c2c(nc3ccccc13)C(=O)N(C1CCCCC1)C2 do in these assays?
TDP1 cell noCPT: inconclusive; DT40 TDP1 CPT: 16µM*

What do the screens show for `CCCSc1nc2cc(OC)c(OC)cc2c(=N)n1CCCN1CCOCC1`?
IL1B secr inh: -52*; TDP1 cell noCPT: 23µM*; HT1080 IDH1KD tx: inconclusive; ELG1 repair inh: -8%; HT1080NT lethal: 15µM*; DT40 TDP1 CPT: 16µM*

What do the screens show for `N[C@@H](Cn1cc(F)c(=O)[nH]c1=O)C(=O)O`?
TDP1 cell noCPT: 0%; DT40 TDP1 CPT: 4%

What do the screens show for `CO[C@H]1CN(C)C(=O)c2ccc(NS(=O)(=O)c3ccccc3F)cc2OC[C@H](C)NC[C@@H]1C`?
IL1B secr inh: -5; TDP1 cell noCPT: -16%; HT1080 IDH1KD tx: 1%; HT1080NT lethal: 15%; DT40 TDP1 CPT: 4%

How did CCOC(=O)C1(CC2CCCCO2)CCN(Cc2nc(C(C)C)cs2)CC1 (centres undefined) do in these assays?
IL1B secr inh: inconclusive; TDP1 cell noCPT: inconclusive; HT1080 IDH1KD tx: -22%; ELG1 repair inh: inconclusive; HT1080NT lethal: -4%; DT40 TDP1 CPT: 16µM*

How did CC(C)C1OC(c2cccc(NC(=O)c3cccs3)c2)OCC1(C)C (centres undefined) do in these assays?
IL1B secr inh: -75*; TDP1 cell noCPT: 23µM*; HT1080 IDH1KD tx: inconclusive; ELG1 repair inh: inconclusive; HT1080NT lethal: inconclusive; DT40 TDP1 CPT: inconclusive

How did Cc1ccccc1S(=O)(=O)NC(=O)C1(C)CCN1C(=O)COc1ccc(Cl)cc1 (centres undefined) do in these assays?
IL1B secr inh: 10; TDP1 cell noCPT: -9%; HT1080 IDH1KD tx: 10%; HT1080NT lethal: 23%; DT40 TDP1 CPT: 2%

What do the screens show for `COc1ccc(NC(=O)CCC(=O)c2cccs2)cc1Cl`?
IL1B secr inh: 2; TDP1 cell noCPT: 1%; HT1080 IDH1KD tx: 3%; ELG1 repair inh: 10%; HT1080NT lethal: 16%; DT40 TDP1 CPT: 4%

What do the screens show for `CCN(CC)CCNC(=O)C(=O)Nc1c2c(nn1-c1ccc(F)cc1)CSC2`?
TDP1 cell noCPT: -24%; DT40 TDP1 CPT: -25%

How did CCOC(=O)Cc1csc(SC(C)C(=O)NC2CCCCC2C)n1 (centres undefined) do in these assays?
IL1B secr inh: 19; TDP1 cell noCPT: -20%; HT1080 IDH1KD tx: 7%; ELG1 repair inh: 12%; HT1080NT lethal: 5%; DT40 TDP1 CPT: -5%

What do the screens show for `CCOc1cc(-c2nc3c(c(CC)nn3-c3ccccc3)c3cc(OC)c(OC)cc23)ccc1O`?
TDP1 cell noCPT: inconclusive; DT40 TDP1 CPT: 3.3µM*

How did CCc1nn(CC(=O)Nc2cccc(C(C)=O)c2)c(=O)c2cc3sccc3n12 do in these assays?
TDP1 cell noCPT: inconclusive; DT40 TDP1 CPT: 18µM*

What do the screens show for `CCOC(=O)CCc1c(C)c2ccc(OCc3cc([N+](=O)[O-])ccc3OC)c(C)c2oc1=O`?
ELG1 repair inh: 9%

What do the screens show for `Cc1ccc(C(=O)c2cc([N+](=O)[O-])ccc2N2CCOCC2)cc1`?
IL1B secr inh: 36; TDP1 cell noCPT: 2.1µM*; HT1080 IDH1KD tx: 7.3µM*; ELG1 repair inh: inconclusive; HT1080NT lethal: 5.2µM*; DT40 TDP1 CPT: 2.1µM*
